Measured values reported in PubChem BioAssay AID1159580 (chemical genetic matrix, 2015).
About 2,000 (36%) of roughly 5,500 compounds were called active. Roughly 18% stayed inconclusive and do not appear here. Rule as the data show it: active = normalized growth mostly below about 0.91 (no sharp cut-off); inconclusive = no clear call, values can overlap the other calls; inactive = mostly above about 0.92. Some of the results follow.

Assay: chemical genetic growth profiling, strain panel (AID 1159580);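 also: tested at 20 µM; growth read once vehicle control cultures reached saturation at 30 °C; 1 = growth at the plate median or of vehicle wells; lower values mean less growth of the strain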
Conditions: S. cerevisiae deletion strains, growth OD

Measured: normalized growth

COc1ccc(C2CNC(=O)C2)cc1OC1CCCC1 (stereo unspecified)
inactive: locus YAL013W, strain DEP1, active compounds read low 1.01 | locus YAL021C, strain ccr4, active compounds read low 1 | locus YAL026C, strain drs2, active compounds read low 1.02 | locus YAL030W, strain snc1, active compounds read low 1.02 | locus YAL040C, strain CLN3, active compounds read low 0.999 | locus YBL061C, strain skt5, active compounds read low 1.01 | locus YBR009C, strain hhf1, active compounds read low 1.02 | locus YBR023C, strain chs3, active compounds read low 1.01 | locus YBR171W, strain sec66, active compounds read low 1.02 | locus YBR231C, strain swc5, active compounds read low 1.02 | locus YBR279W, strain paf1, active compounds read low 1.01 | locus YCL011C, strain gbp2, active compounds read low 1.01 | locus YCL016C, strain dcc1, active compounds read low 1.01 | locus YCL061C, strain MRC1 (second series), active compounds read low 1 | locus YCL061C, strain MRC1, active compounds read low 1.01 | locus YCL069W, strain vba3, active compounds read low 1.01 | locus YCR088W, strain abp1, active compounds read low 1.01 | locus YDL005C, strain med2, active compounds read low 0.996 | locus YDL040C, strain nat1, active compounds read low 1.01 | locus YDR001C, strain nth1, active compounds read low 1.01 | locus YDR069C, strain doa4, active compounds read low 1.02 | locus YDR137W, strain rgp1, active compounds read low 1.02 | locus YDR159W, strain sac3, active compounds read low 1.03 | locus YDR195W, strain ref2 1.01 | locus YDR297W, strain sur2, active compounds read low 1.01 | locus YDR334W, strain swr1, active compounds read low 1.01 | locus YDR335W, strain msn5, active compounds read low 1.01 | locus YDR363W, strain ESC2, active compounds read low 1.01 | locus YDR392W, strain spt3, active compounds read low 1.04 | locus YEL003W, strain gim4, active compounds read low 1.01 | locus YEL037C, strain rad23, active compounds read low 0.965 | locus YEL061C, strain CIN8 (second series), active compounds read low 1.01 | locus YER002W, strain NOP16, active compounds read low 0.993 | locus YER015W, strain faa2, active compounds read low 1 | locus YER016W, strain bim1, active compounds read low 1.01 | locus YER111C, strain swi4, active compounds read low 1.02 | locus YER155C, strain BEM2 (second series), active compounds read low 1.04 | locus YFR010W, strain ubp6, active compounds read low 1 | locus YGL167C, strain pmr1, active compounds read low 1.01 | locus YGL173C, strain kem1, active compounds read low 1.01 | locus YGL227W, strain vid30, active compounds read low 1.01 | locus YGL240W, strain doc1, active compounds read low 1.02 | locus YGL253W, strain hxk2, active compounds read low 1.03 | locus YHR013C, strain ard1, active compounds read low 1.04 | locus YHR027C, strain rpn1, active compounds read low 1.01 | locus YHR142W, strain chs7, active compounds read low 0.98 | locus YJL092W, strain hpr5, active compounds read low 1 | locus YJL095W, strain BCK1 (second series), active compounds read low 1.01 | locus YJL115W, strain asf1, active compounds read low 1.01 | locus YJL129C, strain trk1, active compounds read low 1.02 | locus YJL154C, strain vps35, active compounds read low 1 | locus YJL164C, strain tpk1, active compounds read low 0.999 | locus YJL166W, strain qcr8, active compounds read low 1.02 | locus YJL187C, strain SWE1, active compounds read low 1.01 | locus YJR075W, strain HOC1, active compounds read low 1.01 | locus YKL160W, strain elf1, active compounds read low 0.998 | locus YKR026C, strain gcn3, active compounds read low 0.994 | locus YKR091W, strain srl3, active compounds read low 1.01 | locus YLL001W, strain dnm1, active compounds read low 1.01 | locus YLL026W, active compounds read low 1.02 | locus YLL041C, strain sdh2, active compounds read low 1.01 | locus YLR027C, strain aat2, active compounds read low 1.01 | locus YLR221C, strain rsa3, active compounds read low 1.01 | locus YLR258W, strain gsy2, active compounds read low 1.01 | locus YLR262C, strain YPT6 (second series), active compounds read low 1.02 | locus YLR320W, strain mms22, active compounds read low 1.02 | locus YLR342W, strain FKS1, active compounds read low 1 | locus YLR357W, strain rsc2, active compounds read low 1.01 | locus YLR370C, strain arc18, active compounds read low 1.02 | locus YLR384C, strain iki3, active compounds read low 0.999 | locus YML120C, strain ndi1, active compounds read low 1.01 | locus YMR058W, strain fet3, active compounds read low 1.02 | locus YMR125W, strain sto1, active compounds read low 1.02 | locus YMR129W, active compounds read low 1.02 | locus YMR205C, strain PFK2, active compounds read low 1.03 | locus YMR231W, strain pep5, active compounds read low 1 | locus YMR263W, strain SAP30, active compounds read low 1 | locus YMR307W, strain GAS1, active compounds read low 1.03 | locus YNL071W, strain lat1, active compounds read low 1.02 | locus YNL175C, strain NOP13, active compounds read low 1.01 | locus YNL197C, strain WHI3, active compounds read low 1.01 | locus YNL209W, strain ssb2, active compounds read low 1.01 | locus YNL224C, strain SQS1, active compounds read low 0.995 | locus YNL248C, strain rpa49, active compounds read low 0.974 | locus YNL322C, strain KRE1 (second series), active compounds read low 0.996 | locus YNR049C, strain mso1, active compounds read low 1 | locus YOR001W, strain rrp6, active compounds read low 1 | locus YOR070C, strain gyp1, active compounds read low 1 | locus YOR080W, strain dia2, active compounds read low 1.01 | locus YOR083W, strain WHI5 (second series), active compounds read low 1.01 | locus YOR083W, strain WHI5, active compounds read low 0.988 | locus YOR106W, strain vam3, active compounds read low 0.989 | locus YOR265W, strain rbl2, active compounds read low 1.01 | locus YOR270C, strain vph1, active compounds read low 1.03 | locus YOR290C, strain snf2, active compounds read low 0.996 | locus YPL051W, strain arl3, active compounds read low 1 | locus YPL055C, strain LGE1, active compounds read low 0.996 | locus YPL078C, strain atp4, active compounds read low 0.988 | locus YPL106C, strain sse1, active compounds read low 1.04 | locus YPL240C, strain hsp82, active compounds read low 1 | locus YPL241C, strain CIN2, active compounds read low 1
